An excerpt weighted towards active compounds, which were near 3.1% of everything screened.
TR SRC2 fluor cs: alters Texas Red total fluorescence, flagging assay interference; TRb/SRC2 Texas Red total fluorescence interference; Potency, µM (titrated, usually from 106 µM), without a hit: at the top dose fluorescence change, negative = quenching; 280,000 compounds, 0.29% hits; active means well fitted curve in either direction with a large enough effect; inconclusive means small, poorly fitted or top-dose-only effect
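Human TRb ligand-binding domain at 0.6 uM with 20 nM Texas Red SRC2 peptide in Tris buffer containing 1 uM T3 and 5% DMSO, incubated with compound 5 h at ambient temperature. Total fluorescence (555/632 nm) calculated as parallel + 2 × perpendicular.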
Tau fibril ThT: tau fibrillization inhibition (ThT binding); P10636; recombinant tau K18 P301L, heparin-induced fibrillization, ThT fluorescence; Potency, µM (series often up to 57.4 µM), inactives show top-dose activity, negative = inhibition, usual class: inhibitors; 270,000 compounds, 2.1% hits; AID 1460; further: nearly all actives have a fitted effect of over 55% in size
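ThT emission at 510 nm, taken 1 hr after adding 30 uM dye, quantifies aggregates formed when 20 uM heparin acts on human tau K18 P301L for 6 hr at 37 C.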
Tau fluor cs: counter-screen for tau fibril formation inhibitors. tau K18 P301L (four-repeat tau fragment) Alexa594 fluorescence, heparin fibrillization. Potency, µM (titrated, usually from 57.7 µM), without a hit: top-dose activity change, negative = decrease. 280,000 compounds, 0.93% hits; further: nearly all actives have a fitted effect of over 55% in size
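Human K18 P301L tau (15 uM unlabeled plus 0.24 uM Alexa 594-labeled, final) in 100 mM sodium acetate pH 7 was mixed with compound and 20 uM heparin and incubated 6 hr at 37 C.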
TRb SRC2 PPI: inhibitors of human thyroid hormone receptor beta-SRC2 interaction; TRbeta-SRC2 peptide binding, fluorescence polarization; receptor liganded with 1 µM T3; Potency, µM (titrated, usually from 106 µM), for the others: top-dose activity change, negative = inhibition, actives largely listed as inhibitors; AID 1469; P10828; 280,000 compounds, 0.065% hits;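 further: plate controls were bound peptide for no effect and peptide without receptor for full effect; nearly all actives have a fitted effect of over 50% in size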
Target sequence (P10828 whole entry, looked up): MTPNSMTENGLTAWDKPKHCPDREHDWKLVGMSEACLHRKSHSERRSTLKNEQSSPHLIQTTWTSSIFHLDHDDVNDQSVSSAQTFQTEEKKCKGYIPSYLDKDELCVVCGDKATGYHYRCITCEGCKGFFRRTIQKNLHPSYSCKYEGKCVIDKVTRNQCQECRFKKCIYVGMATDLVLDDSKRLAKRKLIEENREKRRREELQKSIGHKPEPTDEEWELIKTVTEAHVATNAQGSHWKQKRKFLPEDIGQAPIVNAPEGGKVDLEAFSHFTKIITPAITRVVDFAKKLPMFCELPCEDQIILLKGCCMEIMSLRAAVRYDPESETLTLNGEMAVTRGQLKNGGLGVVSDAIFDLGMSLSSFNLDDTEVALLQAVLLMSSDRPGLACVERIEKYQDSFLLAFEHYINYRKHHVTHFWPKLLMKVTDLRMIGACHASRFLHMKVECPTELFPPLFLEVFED
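Fluorescence polarization of 20 nM Texas Red SRC2 peptide (20-aa NR interaction domain) bound to 0.6 uM human TRb ligand-binding domain, with 1 uM T3, after 5 hr at ambient temperature; inhibition seen as decreased polarization.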
Tau fibril FP: inhibitors of human tau fibril formation; K18 P301L tau heparin fibrillization, Alexa594 FP, 6 h; Potency, µM (titrated, usually from 57.7 µM), inactives show at the top dose activity, negative = inhibition, actives largely listed as inhibitors; 280,000 compounds, 0.39% hits; further: nearly all actives have a fitted effect of over 55% in size
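Read-out: fluorescence polarization of Alexa 594-labeled tau (0.24 uM), 555 nm excitation, 632 nm emission. Mixtures held 15 uM unlabeled K18 P301L, compound and 20 uM heparin, pH 7 acetate buffer, incubated 6 hr at 37 C.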
* hit, by the source's call; ? = inconclusive; · = no result given; [ ] = another dose, or the depositor's remark. Unless noted, the call rests on the fitted dose curve; in most records, active means well fitted curve in the direction sought with a large enough effect; inconclusive means small, poorly fitted or top-dose-only effect, or another doubt; inactive means no such curve, though single readings can be large; an effect the other way counts as inactive or inconclusive. Unless noted, on the % scale 0 is the no-effect control and ±100 the full control effect; potency means the concentration at half of the fitted maximal effect.

SMILES	TR SRC2 fluor cs	Tau fibril ThT	Tau fluor cs	TRb SRC2 PPI	Tau fibril FP
COc1ccc(-c2csc(NC(=O)c3ccccc3NS(=O)(=O)c3ccc(F)c(F)c3)n2)cc1	-18.5%	22.4µM*	?	10.6%	?
N#C/C(=N\Nc1ccc(S(=O)(=O)N2CCCCC2)cc1)C(N)=S	-4.3%[53 µM]	12.6µM*	-13.2%	4.1%[53 µM]	-5.1%
C[C@@H]1C(=O)N(S(=O)(=O)c2ccccc2[N+](=O)[O-])[C@H]1c1ccc(-c2ccccc2)cc1	-2.0%	·	·	-10.0%	·
CCN(CC)S(=O)(=O)c1ccc(N/N=C/c2ccccc2OCC(=O)O)c([N+](=O)[O-])c1	-9.4%	?	-14.6%	-0.3%	11.4%
COc1ccc(NC(=O)CSc2cc(-c3ccccc3)nc(C)n2)cc1	8.91µM*[quencher]	-8.6%	-25.5%	-25.9%	-3.2%
Oc1cccc(/C=N/c2c(-c3ccco3)nc3ccccn23)c1	-0.9%	?	?	10.1%	?
COc1ccc(/C(N)=N/OC(=O)c2ccco2)cc1	0.7%	-3.0%	2.7%	8.6%	-6.7%
Cc1oc(-c2ccccc2F)nc1CSCC(=O)NCCc1ccccc1	0.126µM*[quencher]	?	-17.9%	-27.5%	3.2%
O=C(O/N=C\c1ccc(N2CCOCC2)c([N+](=O)[O-])c1)c1ccccc1Cl	-3.2%	12.6µM*	?	1.3%	12.4%
CCc1nn2c(=O)cc(COC(=O)c3cccc(NC(=O)CCc4ccccc4)c3)nc2s1	-1.0%	-15.2%	-14.5%	-1.8%	0.9%
c1ccc(-c2csc(Nc3cccnc3)n2)nc1	-2.6%	?	-19.3%	-8.6%	3.3%
Nc1nc(N)c2nc(-c3ccccc3)c(N)nc2n1	-3.8%	3.3%	-0.8%	-10.4%	4.4%
O=C1c2ccccc2-c2onc3c(NCCO)cc(NC4CCCCC4)c1c23	39.8µM*[fluorescent]	7.94µM*	11.2µM*[quencher]	?	?
CCOC(=O)c1c(NC(C)=O)c2c3c(sc2n1Cc1nc(-c2cccc(Cl)c2)oc1C)CCCC3	-22.6%	-10.8%	-17.4%	-1.1%	0.5%
CCN(CC)c1cc(C)c2cc(NC(=O)c3ccc(F)cc3Cl)ccc2n1	-2.4%	?	?	2.2%	8.5%
O=C(O)COc1ccccc1/C=N/Nc1ccc(S(=O)(=O)Nc2ccc(Cl)cc2)cc1[N+](=O)[O-]	-10.9%	14.1µM*	?	-7.8%	?
CC[C@H](NC(C)C)[C@H](O)c1ccc(O)c(O)c1	0.2%	·	·	-3.5%	·
Cc1cc(C)c([N+](=O)[O-])cc1-c1ccc(/C=N/c2c(-c3ccco3)nc3ccccn23)o1	9.5%	5.01µM*	25.1µM*[quencher]	-19.1%	?
N=C1N=C(N)c2cc3ccccc3cc21	-4.3%	·	·	3.3%	·
Cc1ccc(-n2nc(CO)c(C(=O)NCc3ccccn3)n2)cc1	-1.0%	-9.8%	-3.0%	-8.1%	-0.1%
C=CCSc1nc2sc3c(c2c(=O)n1CC)CCc1ccccc1-3	-8.1%	11.2µM*	-15.8%	-5.6%	15.8µM*
Cc1cc(=O)n(CCCO)c(O)c1C#N	0.3%	?	-2.8%	4.7%	-8.0%
CC(=O)Nc1sc(N/N=C\c2cccc(Cl)c2)nc1-c1cccs1	-2.6%	10µM*	?	-1.6%	-5.9%
COc1ccc(C(=O)c2ccc(O)cc2)c(O)c1O	-5.8%	?	?	-6.0%	?
O=[N+]([O-])c1ccc(O)c(-c2ccnc3cc(-c4ccccc4)nn23)c1	-23.1%	?	-28.5%	-6.8%	-4.0%
COC(=O)\C(C(C)=O)=C(/C=C/C=C/C=C/N(C)C)N(C)C	9.3%	15.8µM*	-24.2%	-15.1%	?
COc1ccc2c(c1)-c1nc(/N=C/c3ccc(O)cc3)sc1CC2	-6.0%	28.2µM*	?	0.0%	?

Screens from PubChem BioAssay.
